DAX1 inh-1: DAX1 (NR0B1) inhibitors on StAR promoter, primary screen, cell-based, luminescence, SF-1 (NR5A1), full-length DAX-1. HEK293T StAR-luciferase reporter, SF-1/DAX-1 repression relief. inhibition, % at 6.8 µM. 370,000 tested, 1.1% active;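 active = inhibition above the mean over all tested compounds plus 3 SD, cut at about 3.6% in these data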;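 note: higher inhibition means more luminescence from relief of DAX-1 repression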
PolyA inh: polyadenylation inhibitors in yeast reporter cells, primary screen, luminescence, S. cerevisiae. S. cerevisiae SKY197-pL101 polyadenylation reporter, beta-gal luminescence; efflux-impaired pdr1/pdr3 knockout yeast; score 100 = 6 SD above DMSO. activity score, % at 12 µM. 300,000 tested, 0.02% active;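 active = lowest replicate activity score at least 50, where 100 means six control SD above control mean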;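 note: yeast exposed to compound for 9 h at 30 °C; higher score means more reporter readthrough which indicates perturbed polyadenylation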
hcDAF-12 act: H. contortus DAF-12 nuclear receptor activators, primary screen, cell-based, luminescence, HEK293, lit1-tk-luc reporter | HEK293 hcDAF-12 lit1-tk-luc reporter; 0% DMSO, 100% Δ7-dafachronic acid | activation, % at 6.8 µM | 370,000 tested, 1.4% active;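 active = activation above the mean of all tested compounds plus 3 SD, cut at about 5.5% in these data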
ssDAF12 agonist: S. stercoralis DAF-12 nuclear receptor activators, primary screen, cell-based, luminescence, HEK293, GRIP1 co-expression, lit1-tk-luc. activation, % at 6.8 µM. Nuclear hormone receptor DAF-12 (Strongyloides stercoralis). HEK293 ssDAF-12/GRIP1 lit1-tk-luc reporter; % of 3 µM dafachronic acid response. 370,000 tested, 1% active. AID 652126, 2013;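 active = activation above the mean over all tested compounds plus 3 SD, cut at about 0.9% in these data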
hgDAF-12 ag: H. glycines DAF-12 receptor agonists, primary screen, cell-based, luminescence, HEK293, GAL4 fusion, UAS-luciferase; 370,000 tested, 1.8% active; Nuclear hormone receptor DAF-12 (Heterodera glycines), GAL4 fusion; HEK293 GAL4-hgDAF12 UAS-luciferase reporter, agonist luminescence; normalized to butyrate control; activation, % at 6.8 µM;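 active = activation above a cutoff set at the mean of all screened compounds plus 3 SD, cut at about 10% in these data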
DAX1 inh-2: DAX1 (NR0B1) inhibitors, primary screen, cell-based, HEK293, Gal4-DAX1, luciferase luminescence | Nuclear receptor subfamily 0 group B member 1 (Homo sapiens), P51843 | AID 504766, 2011 | 340,000 tested, 0.99% active | inhibition, % at 6.75 µM | HEK293 Gal4-DAX1 luciferase reporter;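 active = inhibition above the mean over all tested compounds plus 3 SD, cut at about 4.2% in these data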;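 note: inhibition shows as a rise in luminescence from relieved DAX1 repression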
DAX1 inh confirm: DAX1 (NR0B1) inhibitors relieving SF-1 repression, confirmation, cell-based, luminescence, HEK293T, full-length DAX-1, SF-1 activated StAR promoter; shares compounds with DAX1 inh-1; HEK293T StAR-promoter luciferase reporter, SF-1/DAX-1 repression; inhibition, % at 6.8 µM; 2,400 tested, 87% active;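 active = inhibition above the average of every tested compound plus 3 SD, cut at about 3.8% in these data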
Target sequence (P51843 whole entry, looked up): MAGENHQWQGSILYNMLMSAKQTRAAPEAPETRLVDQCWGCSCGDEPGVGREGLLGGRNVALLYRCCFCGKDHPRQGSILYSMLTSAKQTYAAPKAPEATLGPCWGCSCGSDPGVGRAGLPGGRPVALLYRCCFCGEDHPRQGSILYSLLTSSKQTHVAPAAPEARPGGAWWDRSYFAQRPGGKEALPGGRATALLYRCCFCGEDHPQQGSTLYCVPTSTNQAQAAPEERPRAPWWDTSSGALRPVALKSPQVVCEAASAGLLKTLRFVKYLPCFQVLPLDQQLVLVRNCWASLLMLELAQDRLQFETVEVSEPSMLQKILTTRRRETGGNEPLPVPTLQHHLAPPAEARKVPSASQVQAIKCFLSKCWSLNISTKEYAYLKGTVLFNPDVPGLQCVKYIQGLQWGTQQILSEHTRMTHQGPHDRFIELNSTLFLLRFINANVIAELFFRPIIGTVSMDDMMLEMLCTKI
SF1 AF2mut Luc: StAR reporter signal changes without DAX1, counter-screen for DAX1 inhibitor project, cell-based, luminescence, AF-2 mutant SF-1, transactivation; AID 652136, 2013; inhibition, % at 6.8 µM; HEK293 StAR-luciferase, SF-1 AF2 mutant; 2,400 tested, 78% active; shares compounds with DAX1 inh-1;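 active = inhibition above the mean of all tested compounds plus 3 SD, cut at about 3% in these data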
A number is an active result; n = inactive; u = inconclusive; x = no result given. A selection: hits, their analogues and other compounds. The true share with any hit is near 4.1%.

SMILES	DAX1 inh-1	PolyA inh	hcDAF-12 act	ssDAF12 agonist	hgDAF-12 ag	DAX1 inh-2	DAX1 inh confirm	SF1 AF2mut Luc
COc1cc(C)ccc1OCC(=O)Nc1ccc2c(c1)OCO2	6.2	x	n	n	n	n	7.7	6.3
O=C(Nc1ccccc1F)N1CCc2ccccc2C1	6.4	n	n	n	n	n	6.8	7.1
CC(=O)Nc1ccc(-c2ccnc3c2CC(C(=O)NCc2ccccc2)O3)cc1 (stereo not given)	4.5	x	n	n	n	x	9.6	n
CCOC(=O)c1c(NC(=O)c2nn(CC)cc2Br)sc(C)c1C	n	n	n	n	n	n	x	x
O=C(CSc1nnc(COc2ccccc2)n1-c1ccc(Cl)cc1)Nc1ccc2c(c1)OCCO2	n	x	n	n	n	x	x	x
O=C(COc1ccc(F)cc1)Nc1nccs1	7.5	n	n	n	11.6	n	10.8	6.3
Cc1cc(Nc2ccc(Cl)c(C(F)(F)F)c2)cc(=O)n1-c1ccc(Cl)c(C(F)(F)F)c1	n	x	n	n	n	x	x	x
Cc1ccc(C)c(NC(=O)c2cccc3c2-c2ccccc2C3=O)c1	n	x	n	n	n	x	x	x
Cc1ccnc(NC(=O)CNC(=O)COc2ccccc2)c1	7.6	n	n	0.9	n	n	7.2	4.0
O=C(COc1ccc(Cl)cc1)N/N=C/CCc1ccccc1	n	n	n	n	n	n	x	x
COc1ccccc1C1=NOC(CN2C(=O)c3ccccc3S2(=O)=O)C1 (stereo not given)	n	n	n	n	n	n	x	x
C=CCN1C(=O)[C@@H](CC(=O)NCc2ccccc2)[C@]2(C(=O)OC)CCCCC=C12	n	x	n	n	n	x	x	x
O=C(COc1ccc2ccccc2c1Br)N1CCOCC1	n	n	n	n	n	n	x	x
Cc1ccc(OCC(=O)Nc2ccon2)c([N+](=O)[O-])c1	5.3	n	n	n	n	n	6.5	3.7
Cc1ccc(CN(C)C(=O)C2CCC(=O)N(CCc3ccccc3)C2)o1 (stereo not given)	5.8	n	n	n	n	n	4.2	3.6
CC(C)CCN1C(=O)c2ccccc2C1c1nnnn1C(C)C (stereo not given)	n	x	n	n	n	x	x	x
O=S1(=O)N[C@@H](Cc2ccccc2)COc2cc(NC3CC3)ccc21	n	x	n	n	n	x	x	x
Cc1nn(-c2ccccc2)c(Cl)c1/C=N/NC(=O)c1ccnn1C	7.2	u	n	n	n	n	9.4	6.4
Nc1cccc(O)c1	n	x	n	n	n	n	x	x
O=S1(=O)CCSC[C@@H](CN2CCN(c3ccccc3)CC2)N1	n	x	n	n	n	x	x	x
O=C(N/N=C/c1cccc(O)c1)c1csc2ccccc12	n	n	n	n	n	n	x	x
Cc1cc(S(=O)(=O)Nc2ccc(C(=O)NCC3(N4CCCCC4)CCCCC3)cc2)ccc1F	7.4	n	n	n	n	n	7.6	6.1
CCOc1c(Cl)cc(C(=O)Nc2cccc(C(=O)O)c2)cc1Cl	7.6	n	n	n	n	n	6.5	4.6
C/C(CC(=O)Nc1ccccn1)=N\NC(=O)c1ccccc1	x	n	x	x	x	x	x	x
Cc1c(N2C(=O)/C(=C3/C(=O)N(C)c4ccccc43)SC2=S)c(=O)n(-c2ccccc2)n1C	n	n	n	n	n	n	x	x
SMILES	DAX1 inh-1	PolyA inh	hcDAF-12 act	ssDAF12 agonist	hgDAF-12 ag	DAX1 inh-2	DAX1 inh confirm	SF1 AF2mut Luc
CCOc1ccc(-c2cn3ccccc3n2)cc1	9.9	x	5.8	n	n	n	14	4.4
N#Cc1ccc(OCCCN2CCC(C(O)(c3ccccc3)c3ccccc3)CC2)cc1	n	x	n	n	n	x	x	x
CCc1ccccc1NC(=O)COc1ccc2c(c1)OCO2	n	n	n	n	n	n	x	x
CCCCCCC[C@@H](C/C=C/CCC(=O)N(C)C/C(=C/Cl)C/C(=C\C(=O)N1C[C@H](O)CC1=O)OC)OC	n	x	n	n	n	n	x	x
[O-][n+]1ccccc1/C=C/c1ccccc1	n	n	n	n	n	n	x	x
Cc1cccc(NC(=O)c2ccc3c(=O)n4c(nc3c2)CCCCC4)n1	7.0	n	n	n	n	n	6.2	n
O=C(c1ccc(-c2ccccc2Cl)o1)N1CCCCCCC1	5.4	x	n	n	11	n	8.4	6.1
COC(=O)c1c(-c2ccc(OC)cc2)sc2ccc(-c3ccc4c(c3)OCO4)cc12	n	x	n	n	n	n	x	x
O=C(NCCN1C(=O)C2C3C=CC(C3)C2C1=O)Nc1cccnc1 (stereo not given)	n	n	n	n	n	n	x	x
Cc1ccc(C)c(OCc2cc(C(=O)N3CCN(C(=O)c4ccco4)CC3)no2)c1	6.4	n	n	n	n	n	6.2	4.1
COC(=O)[C@]12C[C@H](CC(=O)N3CCOCC3)C(=O)N(Cc3cccc4ccccc34)C1=C[C@H](C1CCCC1)O[C@@H]2C	n	x	n	n	n	x	x	x
O=C(Cn1cc([N+](=O)[O-])cn1)NCCc1nc2ccccc2[nH]1	n	n	n	n	n	n	x	x
COc1ccc(C(=O)COC(=O)c2cccc(-n3cnnn3)c2)c(OC)c1	4.6	n	n	n	n	n	7.8	4.4
Nc1[nH]n(-c2ccccc2)c(=O)c1N=Nc1ccc2c(c1)OCO2	n	n	n	n	n	n	x	x
Nc1ccc(S(=O)(=O)Nc2cnc3c(Cl)cccc3n2)cc1	5.7	x	n	n	n	n	5.2	n
CCNC(=O)Nc1ccc2c(c1)C(=O)N(C)[C@H]1CC[C@H](CC(=O)N[C@H](C)c3ccccc3)O[C@@H]1CO2	n	x	n	n	n	x	x	x
Cc1cccc(N2CCN(C(=O)c3[nH]c(C(F)(F)F)nc3-c3ccccc3)CC2)c1C	10	x	n	n	n	x	9.8	n
CN(C)c1ccc(C=C2C=Cc3ccccc32)cc1	4.8	x	6.2	n	13	n	15	8.0
Cc1ccnc(NC(=O)c2cccc(S(=O)(=O)N3CCN(c4ccccc4)CC3)c2)c1	13	n	n	n	n	n	4.0	n
Cc1ccc(C)c(OCc2cc(C(=O)N3CC[C@@H]4CCCC[C@H]4C3)no2)c1	5.5	n	6.5	n	n	n	n	3.3
O=C(Nc1cccc(F)c1)Nc1ccc2c(c1)OCO2	7.0	n	n	n	n	n	9.2	5.3

Source: PubChem
